Key:
Experiment in all cases: PBM binding z-score (relative to random genomic background probes); higher = stronger binding; sequences stand for … in GC…GCGATTGACAGCGTAGAATGAAGG
[1] = system: FXR:RXRa (NR concentration 270 nM, RXRa partner concentration 90 nM)
Method in brief: (§1)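 Probes were double-stranded and carried 34-nt variable regions with direct-repeat seeds, single-nucleotide variants, half-site ablations and random human genomic background sequences, printed on custom Agilent 4×180K protein-binding microarrays. Arrays were incubated 1 h with ligand-free nuclear receptor dimers in PBS pH 7.4, 2% milk, 0.02% Triton X-100, 1 mM DTT, 0.2 mg/mL BSA and 0.4 mg/ml salmon testes DNA. Antibodies against each partner (one per run) detected binding, and scanned fluorescence was regression-normalized. Binding z-scores use the random background probes as reference.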

[2] = system: LXRa:RXRa (NR concentration 270 nM, RXRa partner concentration 90 nM)
Method in brief: as §1

[3] = system: LXRa homodimer (NR concentration 270 nM)
Method in brief: as §1

[4] = system: LXRb:RXRa (NR concentration 270 nM, RXRa partner concentration 90 nM)
Method in brief: as §1

[5] = system: LXRb homodimer (NR concentration 270 nM)
Method in brief: as §1

[6] = system: PPARa:RXRa (NR concentration 270 nM, RXRa partner concentration 90 nM)
Method in brief: as §1

[7] = system: PPARg:RXRa (NR concentration 180 nM, RXRa partner concentration 90 nM)
Method in brief: as §1

[8] = system: PPARg:RXRa 270nM:90nM, anti-RXR (NR concentration 270 nM, RXRa partner concentration 90 nM)
Method in brief: as §1

[9] = system: PPARg:RXRa 30nM:10nM, anti-RXR (NR concentration 30 nM, RXRa partner concentration 10 nM)
Method in brief: as §1

[10] = system: PPARg:RXRa 90nM:30nM, anti-RXR (NR concentration 90 nM, RXRa partner concentration 30 nM)
Method in brief: as §1

[11] = system: PPARg:RXRa DBDmut IVT, anti-RXR (DBD mutation: RXRa K156A/R161A, NR concentration 270 nM, RXRa partner concentration 90 nM)
Method in brief: as §1

[12] = system: PPARg:RXRa IVT, anti-PPARg (NR concentration 270 nM, RXRa partner concentration 90 nM)
Method in brief: as §1

[13] = system: PPARg DBDmut:RXRa IVT, anti-PPARg (DBD mutation: PPARg1 K132A/R137A, NR concentration 270 nM, RXRa partner concentration 90 nM)
Method in brief: as §1

[14] = system: PPARg DBDmut IVT, anti-PPARg (DBD mutation: PPARg1 K132A/R137A, NR concentration 270 nM)
Method in brief: as §1

[15] = system: PPARg homodimer (NR concentration 180 nM)
Method in brief: as §1

[16] = system: PXR:RXRa (NR concentration 270 nM, RXRa partner concentration 90 nM)
Method in brief: as §1

[17] = system: PXR homodimer (NR concentration 270 nM)
Method in brief: as §1

[18] = system: RARa:RXR (NR concentration 270 nM, RXRa partner concentration 90 nM)
Method in brief: as §1

[19] = system: RARa homodimer (NR concentration 270 nM)
Method in brief: as §1

[20] = system: RARb:RXRa (NR concentration 270 nM, RXRa partner concentration 90 nM)
Method in brief: as §1

Sequence | PBM binding z-score [1] | PBM binding z-score [2] | PBM binding z-score [3] | PBM binding z-score [4] | PBM binding z-score [5] | PBM binding z-score [6] | PBM binding z-score [7] | PBM binding z-score [8] | PBM binding z-score [9] | PBM binding z-score [10] | PBM binding z-score [11] | PBM binding z-score [12] | PBM binding z-score [13] | PBM binding z-score [14] | PBM binding z-score [15] | PBM binding z-score [16] | PBM binding z-score [17] | PBM binding z-score [18] | PBM binding z-score [19] | PBM binding z-score [20]
ACTCGGAGGCCAAAGGTCAGAGCTACGCCAGTGA | 4.88 | 4.5 | 1.02 | 3.69 | 0.134 | 5.63 | 8.85 | 7.98 | 6.53 | 8.9 | 1 | 4.07 | 0.0532 | -0.392 | 6.38 | 4.9 | -0.00137 | 6.59 | 1.38 | 4.53
TCTATTACTTGAAGGGCAACCGACGAGTCCGTTT | 0.851 | 1.02 | 0.425 | 1.19 | 0.925 | 1.48 | 0.388 | 2.11 | 3.96 | 3.26 | 2.52 | 0.782 | 1.07 | 1.12 | 0.761 | 1.01 | 0.901 | 1.02 | 1.4 | 1.59
CCGACTGGGGCAGTAAGGTTACCATACCATCCGG | 0.252 | -0.0103 | -0.54 | -0.134 | -0.789 | 1.16 | 1.03 | 1.17 | -0.0768 | 0.343 | 2.7 | 2.69 | -1.07 | -1.44 | 0.0978 | 0.28 | -0.0319 | 0.762 | -0.538 | 1.34
ATCGAAAGGTCGCGGTGAGTATAGAGAAAGGGAA | 6 | 4.14 | 0.362 | 3.7 | 0.371 | 5.23 | 4.84 | 4.74 | 1.65 | 3.31 | 0.748 | 2.76 | 0.634 | 0.427 | 1.87 | 3.21 | 0.401 | 3.63 | 0.883 | 4.66
CGAACTAGGTCATCCAGGACAGTGTATACATTGA | 4.45 | 2.66 | 0.861 | 2.24 | 0.0566 | 4.61 | 7.47 | 6.1 | 3.25 | 5.65 | 8.32 | 8.01 | 2.41 | 1.17 | 1.54 | 2.03 | 1.29 | 2.33 | 0.356 | 4.02
TCTGCTAGGTAAGTTGGTCAGCTAACGAGCTGCC | -0.553 | -0.651 | -0.909 | -0.852 | -0.795 | -0.166 | -0.748 | 0.411 | 1.22 | 0.642 | 0.619 | 0.862 | -0.126 | -0.493 | -1.41 | -0.474 | -1.39 | -0.538 | -1.81 | -0.235
ATCTCTAGGTAAAGTCCAGTGAAAGATCGATAGA | 0.403 | 0.465 | 0.0712 | -0.241 | 1.11 | 0.175 | 0.232 | 0.48 | 0.421 | 0.165 | 2.45 | 1.54 | 1.13 | 0.971 | 0.584 | -0.13 | 0.187 | -0.113 | 0.971 | 0.414

Reference: the supplement of paper PMC6555819
